# Data as given in the supplement of paper PMC10849652.
# About 8,800 targets were measured; listed, in parts, are those with a hit and a random draw of the rest. About 0.5% of all pairs of compound and target were hits. Unmarked numbers belong to inactive results.
# Assays:
# Test in all cases: log2 fold change, soluble protein after heating vs DMSO (PISA); higher = thermal stabilisation; K562 lysate, 10 uM; active = over 0.2 and 3.5 SD of the protein, either way, in both replicates (recomputed)
# [1] = compound: C#Cc1cccc(Nc2ncnc3cc(OCCOC)c(OCCOC)cc23)c1 [erlotinib]
# Method in brief: (§1)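 A 30 min treatment with 10 μM compound was applied to crude K562 extract at 1 mg/mL protein in PBS pH 7.4 with 1 mM MgCl2. Heating for 3 min spanned 48°C-58°C, after which aliquots were pooled, adjusted to 0.5% NP-40 at 4°C and spun at 21,000xg for 90 min. TMTpro 16plex LC-MS/MS of the supernatant, with channel sums equalised, gave values recorded as log-two fold change in thermal stability against solvent controls, from duplicates.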
# [2] = compound: C/C(=N\NC(=O)C1=CC(=CC=C1)S(=O)(=O)N2CCOCC2)/C3=C(C=CC(=C3)Cl)O
# Method in brief: as §1
# [3] = compound: C1=CC(=CC=C1C2=NC3=C(N2)C=C(C=C3)C(=O)N)OC4=CC=C(C=C4)Cl
# Method in brief: as §1
# [4] = compound: C1=CC2=C(C=CC(=C2)/C=C\3/C(=O)NC(=NCC4=CC=CS4)S3)N=C1
# Method in brief: as §1
# [5] = compound: C1=CC2=NC=CN=C2C=C1/C=C/3\C(=O)NC(=O)S3
# Method in brief: as §1
# [6] = compound: C1=CC=C(C=C1)C2=NC(=C(N2)C3=CC=NC=C3)C4=CC(=C(C=C4)Cl)O
# Method in brief: as §1
# [7] = compound: C1=CC=C2C(=C1)C3=NNC4=CC=CC(=C43)C2=O
# Method in brief: as §1
# [8] = compound: C1CCN(C1)C(=O)NC2=CC=CC(=C2)NC3=NC=C(C(=N3)NCCC4=CN=CN4)Br
# Method in brief: as §1
# [9] = compound: C1CN(CCC1(CC2=CC=C(C=C2)Cl)N)C3=NC=NC4=C3C=CN4
# Method in brief: as §1
# [10] = compound: C1COCCN1CCN2C3=CC=CC=C3N=C2NC(=O)C4=CC(=CC=C4)[N+](=O)[O-] [IRAK-1-4 Inhibitor I]
# Method in brief: as §1
# [11] = compound: C=CC(=O)N1CCC[C@@H](n2nc(-c3ccc(Oc4ccccc4)cc3)c3c(N)ncnc32)C1 [ibrutinib]
# Method in brief: as §1
# [12] = compound: CC(=O)c1cnc2ccc(-c3cc(Cl)c(O)c(Cl)c3)nc2c1N[C@H]1CC[C@H](CN(C)C)CC1
# Method in brief: as §1
# [13] = compound: CC(C)(C)Cn1c(N)nc2ccc(-c3[nH]c(C(C)(C)C)nc3-c3ccc(F)cc3)nc21 [ralimetinib]
# Method in brief: as §1
# [14] = compound: CC(C)(O)CC(=O)NCCn1ccc2ncnc(Nc3ccc(Oc4cccc(C(F)(F)F)c4)c(Cl)c3)c21
# Method in brief: as §1
# [15] = compound: CC(C)C1=C2N=C(C=C(N2N=C1)NCC3=CC=CC=C3)NCCCCCCN
# Method in brief: as §1
# [16] = compound: CC1=C(C(CC(=O)N1)C2=CC=C(C=C2)C(F)(F)F)C(=O)NC3=C(C=C4C(=C3)C=NN4)F
# Method in brief: as §1
# [17] = compound: CC1=C(C2=C(C=C1)C(=O)C3=CC=CC=C3N2CCCN)C
# Method in brief: as §1
# [18] = compound: CC1=C(C=C(C=C1)NC(=O)C2=CC(=CC=C2)C(C)(C)C#N)NC3=CC4=C(C=C3)N=CN(C4=O)C
# Method in brief: as §1
# [19] = compound: CC1=C(C=C(C=C1)NC(=O)C2=CC(=CC=C2)N(C)C)NC(=O)C3=CC=C(C=C3)O
# Method in brief: as §1
# [20] = compound: CC1=CC=C(C=C1)SC2=C3C=C(SC3=CN=C2)C(=O)N
# Method in brief: as §1
# UniProt P48147, sequence (P48147 whole entry, looked up): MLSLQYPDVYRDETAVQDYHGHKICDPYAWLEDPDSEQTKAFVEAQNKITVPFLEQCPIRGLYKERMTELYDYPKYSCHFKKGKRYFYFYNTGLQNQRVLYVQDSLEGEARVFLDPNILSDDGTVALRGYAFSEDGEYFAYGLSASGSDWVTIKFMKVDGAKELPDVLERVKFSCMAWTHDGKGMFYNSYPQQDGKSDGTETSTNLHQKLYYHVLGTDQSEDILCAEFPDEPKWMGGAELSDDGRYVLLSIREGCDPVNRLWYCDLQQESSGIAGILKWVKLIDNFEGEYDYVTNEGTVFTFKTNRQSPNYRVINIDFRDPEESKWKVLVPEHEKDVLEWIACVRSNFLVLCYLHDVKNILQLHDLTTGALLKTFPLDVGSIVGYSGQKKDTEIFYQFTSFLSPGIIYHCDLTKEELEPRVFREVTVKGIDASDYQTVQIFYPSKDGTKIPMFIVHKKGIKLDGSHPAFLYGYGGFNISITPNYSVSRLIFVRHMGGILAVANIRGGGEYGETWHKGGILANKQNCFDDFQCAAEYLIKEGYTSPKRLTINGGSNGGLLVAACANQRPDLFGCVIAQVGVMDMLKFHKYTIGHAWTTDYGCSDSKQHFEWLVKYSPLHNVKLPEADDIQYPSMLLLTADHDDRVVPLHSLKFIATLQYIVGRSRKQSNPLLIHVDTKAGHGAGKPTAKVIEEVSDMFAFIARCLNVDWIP
# UniProt O75334, sequence (O75334 whole entry, looked up): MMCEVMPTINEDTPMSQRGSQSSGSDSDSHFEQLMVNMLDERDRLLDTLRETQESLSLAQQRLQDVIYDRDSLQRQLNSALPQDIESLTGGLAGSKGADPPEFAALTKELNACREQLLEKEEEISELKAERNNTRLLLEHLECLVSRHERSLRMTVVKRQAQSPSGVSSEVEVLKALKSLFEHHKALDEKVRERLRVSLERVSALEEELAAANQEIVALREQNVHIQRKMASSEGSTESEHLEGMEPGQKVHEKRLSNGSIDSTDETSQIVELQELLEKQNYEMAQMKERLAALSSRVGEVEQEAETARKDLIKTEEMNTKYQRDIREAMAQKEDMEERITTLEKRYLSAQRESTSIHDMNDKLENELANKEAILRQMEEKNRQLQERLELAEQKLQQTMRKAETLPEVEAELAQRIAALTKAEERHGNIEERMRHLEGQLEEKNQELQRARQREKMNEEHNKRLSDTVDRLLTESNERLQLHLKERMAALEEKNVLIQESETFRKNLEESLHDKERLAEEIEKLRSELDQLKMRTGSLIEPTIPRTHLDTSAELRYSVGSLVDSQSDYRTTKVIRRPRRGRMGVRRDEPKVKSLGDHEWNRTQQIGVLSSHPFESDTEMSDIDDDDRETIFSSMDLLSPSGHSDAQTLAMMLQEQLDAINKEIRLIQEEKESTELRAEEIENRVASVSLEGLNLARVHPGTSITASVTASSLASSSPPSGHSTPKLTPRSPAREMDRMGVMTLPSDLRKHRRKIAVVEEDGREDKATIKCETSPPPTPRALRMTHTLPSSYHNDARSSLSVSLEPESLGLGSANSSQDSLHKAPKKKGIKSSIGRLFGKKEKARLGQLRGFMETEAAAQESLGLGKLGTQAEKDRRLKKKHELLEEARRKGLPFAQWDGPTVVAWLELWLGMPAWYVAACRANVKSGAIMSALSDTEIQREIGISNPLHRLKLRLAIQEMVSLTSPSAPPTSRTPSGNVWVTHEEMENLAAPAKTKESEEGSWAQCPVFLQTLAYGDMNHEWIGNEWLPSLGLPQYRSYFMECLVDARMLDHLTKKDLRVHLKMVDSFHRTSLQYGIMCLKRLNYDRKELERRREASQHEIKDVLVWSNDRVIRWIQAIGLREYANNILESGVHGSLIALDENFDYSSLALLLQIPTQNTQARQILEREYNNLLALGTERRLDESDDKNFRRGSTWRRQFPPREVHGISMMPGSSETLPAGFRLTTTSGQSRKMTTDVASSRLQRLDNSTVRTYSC
# UniProt Q9UHX1, sequence (Q9UHX1 whole entry, looked up): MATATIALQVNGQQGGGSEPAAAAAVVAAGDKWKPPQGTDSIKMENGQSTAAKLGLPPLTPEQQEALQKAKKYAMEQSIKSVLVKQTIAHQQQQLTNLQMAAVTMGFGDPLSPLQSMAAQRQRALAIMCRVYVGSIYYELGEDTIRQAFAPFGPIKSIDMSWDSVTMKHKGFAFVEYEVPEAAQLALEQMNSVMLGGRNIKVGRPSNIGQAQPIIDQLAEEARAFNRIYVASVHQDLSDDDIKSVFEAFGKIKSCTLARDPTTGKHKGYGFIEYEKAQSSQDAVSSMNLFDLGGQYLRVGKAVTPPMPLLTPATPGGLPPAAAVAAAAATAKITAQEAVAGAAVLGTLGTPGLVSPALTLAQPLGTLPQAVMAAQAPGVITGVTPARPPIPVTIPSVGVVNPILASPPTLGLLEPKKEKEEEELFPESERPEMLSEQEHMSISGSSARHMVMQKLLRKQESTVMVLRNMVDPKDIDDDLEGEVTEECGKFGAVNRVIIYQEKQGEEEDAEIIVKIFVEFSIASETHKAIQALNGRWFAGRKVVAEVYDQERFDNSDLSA
# UniProt Q5JRX3, sequence (Q5JRX3 whole entry, looked up): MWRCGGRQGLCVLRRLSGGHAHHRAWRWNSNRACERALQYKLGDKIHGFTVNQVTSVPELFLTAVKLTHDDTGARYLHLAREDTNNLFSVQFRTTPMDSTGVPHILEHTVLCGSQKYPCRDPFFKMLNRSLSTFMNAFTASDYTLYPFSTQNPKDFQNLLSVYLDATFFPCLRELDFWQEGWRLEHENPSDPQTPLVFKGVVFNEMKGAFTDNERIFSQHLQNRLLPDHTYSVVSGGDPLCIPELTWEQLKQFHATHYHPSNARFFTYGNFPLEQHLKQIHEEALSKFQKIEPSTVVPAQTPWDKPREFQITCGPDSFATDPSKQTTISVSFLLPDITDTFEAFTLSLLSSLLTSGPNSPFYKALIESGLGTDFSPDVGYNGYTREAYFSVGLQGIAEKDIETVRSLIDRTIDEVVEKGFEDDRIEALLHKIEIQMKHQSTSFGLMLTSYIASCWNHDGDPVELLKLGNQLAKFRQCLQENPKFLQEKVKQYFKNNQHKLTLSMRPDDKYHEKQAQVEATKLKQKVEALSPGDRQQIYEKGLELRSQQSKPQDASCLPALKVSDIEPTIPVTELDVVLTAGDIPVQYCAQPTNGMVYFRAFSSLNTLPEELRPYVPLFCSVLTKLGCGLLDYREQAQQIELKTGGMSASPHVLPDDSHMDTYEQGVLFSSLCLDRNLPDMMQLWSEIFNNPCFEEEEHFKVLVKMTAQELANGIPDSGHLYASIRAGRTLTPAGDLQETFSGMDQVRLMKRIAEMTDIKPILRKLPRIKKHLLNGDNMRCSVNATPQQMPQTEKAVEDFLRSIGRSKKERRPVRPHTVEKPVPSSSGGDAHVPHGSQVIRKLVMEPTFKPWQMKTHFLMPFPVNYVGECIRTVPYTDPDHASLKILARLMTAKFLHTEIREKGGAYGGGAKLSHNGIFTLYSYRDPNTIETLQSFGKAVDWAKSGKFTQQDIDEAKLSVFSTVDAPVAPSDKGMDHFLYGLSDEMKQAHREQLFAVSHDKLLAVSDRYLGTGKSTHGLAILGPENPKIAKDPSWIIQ
# UniProt O14744, sequence (O14744 whole entry, looked up): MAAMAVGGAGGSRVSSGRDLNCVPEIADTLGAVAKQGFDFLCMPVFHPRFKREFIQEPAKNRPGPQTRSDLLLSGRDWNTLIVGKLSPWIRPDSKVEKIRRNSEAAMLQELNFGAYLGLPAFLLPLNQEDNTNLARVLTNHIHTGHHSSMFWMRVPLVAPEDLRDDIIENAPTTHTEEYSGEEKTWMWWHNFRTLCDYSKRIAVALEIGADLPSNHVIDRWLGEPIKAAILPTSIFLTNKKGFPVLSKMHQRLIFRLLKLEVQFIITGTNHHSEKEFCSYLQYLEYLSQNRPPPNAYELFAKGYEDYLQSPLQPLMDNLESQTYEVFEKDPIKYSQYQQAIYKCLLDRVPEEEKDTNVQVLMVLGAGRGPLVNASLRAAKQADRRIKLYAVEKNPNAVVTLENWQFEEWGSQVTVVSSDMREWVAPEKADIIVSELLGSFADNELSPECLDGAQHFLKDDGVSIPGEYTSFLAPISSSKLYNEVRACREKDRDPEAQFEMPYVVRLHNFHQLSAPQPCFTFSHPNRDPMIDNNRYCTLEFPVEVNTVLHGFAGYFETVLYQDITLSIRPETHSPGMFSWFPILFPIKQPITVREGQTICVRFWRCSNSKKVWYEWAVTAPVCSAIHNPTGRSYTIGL
# UniProt P78395, sequence (P78395 whole entry, looked up): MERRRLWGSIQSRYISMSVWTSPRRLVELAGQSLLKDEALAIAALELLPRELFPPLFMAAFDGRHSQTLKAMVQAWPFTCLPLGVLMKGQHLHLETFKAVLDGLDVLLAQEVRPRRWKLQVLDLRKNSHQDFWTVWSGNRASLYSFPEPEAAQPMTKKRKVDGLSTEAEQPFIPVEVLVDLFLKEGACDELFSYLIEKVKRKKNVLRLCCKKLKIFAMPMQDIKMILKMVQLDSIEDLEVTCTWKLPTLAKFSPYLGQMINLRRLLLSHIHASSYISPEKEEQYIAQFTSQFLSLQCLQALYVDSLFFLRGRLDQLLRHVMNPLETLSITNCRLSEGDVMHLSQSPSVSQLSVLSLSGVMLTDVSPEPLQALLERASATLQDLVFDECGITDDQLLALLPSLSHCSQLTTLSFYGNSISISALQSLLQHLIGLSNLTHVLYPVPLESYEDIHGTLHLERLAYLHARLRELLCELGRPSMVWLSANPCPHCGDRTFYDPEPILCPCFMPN
# UniProt Q9Y244, sequence (Q9Y244 whole entry, looked up): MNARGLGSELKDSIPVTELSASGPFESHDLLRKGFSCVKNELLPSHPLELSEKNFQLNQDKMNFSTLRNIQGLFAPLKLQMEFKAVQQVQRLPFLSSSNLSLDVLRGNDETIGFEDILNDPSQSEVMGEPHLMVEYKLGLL
Target,log2 fold change [1],log2 fold change [2],log2 fold change [3],log2 fold change [4],log2 fold change [5],log2 fold change [6],log2 fold change [7],log2 fold change [8],log2 fold change [9],log2 fold change [10],log2 fold change [11],log2 fold change [12],log2 fold change [13],log2 fold change [14],log2 fold change [15],log2 fold change [16],log2 fold change [17],log2 fold change [18],log2 fold change [19],log2 fold change [20]
PDXDC1 (UniProt Q6P996),-0.012,0.008,-0.095,0.034,0.013,-0.005,0.024,-0.011,-0.024,-0.006,-0.006,0.051,0.071,-0.017,0.001,0.014,-0.024,-0.019,0.024,0.022
PTPN2 (UniProt P17706),0.028,0.119,-0.005,0.006,0.019,-0.045,-0.033,0,0.046,-0.017,0.016,-0.014,0.014,-0.001,-0.029,-0.035,0.045,-0.005,0.017,0.007
PREP (UniProt P48147),0.026,-0.016,0.028,-0.007,-0.002,0.002,-0.002,-0.024,0.014,-0.007,0.019,0,0.015,0.004,-0.008,0.011,-0.009,-0.006,0.006,0.011
PRKCSH (UniProt K7ELL7),-0.01,-0.124,0.004,-0.056,0,-0.036,-0.061,-0.096,-0.038,-0.039,-0.05,0.018,0.049,-0.051,0.049,0.006,-0.017,-0.019,0.005,-0.052
PUF60 (UniProt Q9UHX1),0.001,0.003,-0.01,0.011,-0.018,-0.018,0.01,0.003,0.003,-0.023,0.011,-0.004,-0.034,0.013,0.018,-0.02,0.009,-0.003,-0.001,0.004
POMP (UniProt Q9Y244),0.058,-0.022,-0.001,0.05,-0.003,-0.024,-0.08,-0.099,0.048,-0.023,-0.025,-0.043,-0.001,-0.033,-0.013,0.016,-0.09,0.048,0.027,-0.001
PRMT5 (UniProt O14744),0.002,0,0.032,0.006,0.007,0.017,0.017,0.012,0.019,0.003,0.004,-0.002,-0.015,0.004,-0.004,-0.015,-0.008,0.001,-0.01,0.022
PRKDC (UniProt P78527),0.021,-0.064,-0.029,0.135,0.927 (active),0.037,0.068,0.122,-0.041,0.02,0.096,0.318,0.033,0.01,-0.014,-0.021,0.031,-0.057,0.038,-0.01
PITRM1 isoform 2 (UniProt Q5JRX3),-0.035,0.011,0.077,0.04,-0.037,-0.025,0.009,0.016,0.024,-0.015,0.007,-0.004,0.134,-0.009,-0.019,0.001,-0.021,-0.001,-0.005,0.012
PRMT7 (UniProt Q9NVM4),-0.042,0.004,0.024,0.038,0.008,-0.023,-0.083,-0.033,-0.031,-0.008,0.043,-0.016,0.042,-0.01,0.017,0,-0.008,0.013,0.031,0.008
PHKG2 (UniProt P15735),-0.106,0.062,0.04,0.075,0.104,0.022,0.231,0.045,-0.011,0.036,-0.099,0.168,0.003,-0.011,0.03,-0.029,-0.018,-0.018,-0.004,-0.027
PRAME (UniProt P78395),0.02,-0.056,-0.001,-0.027,-0.037,0.013,-0.043,-0.004,0.007,-0.008,0.009,0.029,0.003,0.005,0.011,0.015,0.003,0.006,0.008,0.002
PPFIA2 (UniProt O75334),0.019,-0.005,0.02,-0.004,0.065,0.012,-0.006,0.02,-0.074,-0.022,-0.013,0.01,0.085,0.015,0.006,0.041,0.02,0.047,0.033,-0.022
